Results filed as inconclusive are left out. Active and inactive are the calls of the source. How the source made its calls: active means hit-call score of the fitted dose curve at least 0.9, where 1 is the maximum; inconclusive means response in the unintended direction; inactive means score below 0.9.
experiment: ACEA_ER_AUC_viability: ACEA Biosciences xCELLigence Real-Time Cell Analysis on Estrogen Receptor Agonism for Viability (AID 2283782);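 further: continuous compound exposure with impedance area under curve over 80 h; hit means loss of impedance signal meaning reduced cell growth or viability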
Method in brief: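 T47D cells preconditioned in phenol red-free RPMI with charcoal-stripped FBS, then dosed with 8-point 1:4 series from 100 uM (up to 0.5% DMSO). Impedance monitored up to ~80 h; area-under-curve loss versus DMSO taken as viability.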

SMILES	outcome	AC50
[Cl][Sc]([Cl])[Cl]	inactive	–
C=C(C)OC(C)=O	inactive	–
CC=C(C)C=CC=C(C)C	–	50 µM (active)
C=CC(=O)OCCCCCCOC(=O)C=C	–	85.3 µM (active)
CC(C)(CO)C(O)C(=O)NCCCO (centres undefined)	inactive	–
Cc1cc(=O)[nH]c(=O)[nH]1	inactive	–
CCN1CCCC1=O	inactive	–
CC1CC(=O)CC(C)(C)C1 (centres undefined)	inactive	–
Oc1ccc(/C=C/c2cc(O)cc(O)c2)cc1	–	20.6 µM (active)
CCC1COC(=O)O1 (centres undefined)	inactive	–
Fc1ccc(Br)cc1	inactive	–
CCCCCCOc1ccc(N)cc1	–	86.8 µM (active)
O=C(Cl)c1c(Cl)c(Cl)c(C(=O)Cl)c(Cl)c1Cl	inactive	–
C1CNCCN1	inactive	–
CC1=C(O)C(=O)C(C)O1 (centres undefined)	–	66.8 µM (active)
Cc1c(Cl)cccc1Cl	inactive	–
CC(=O)C(C)C	inactive	–

SMILES	outcome	AC50
CCCC1CCCC(=O)O1 (centres undefined)	inactive	–
CCc1cccc(C)c1N(C(=O)CS(=O)(=O)O)C(C)COC (centres undefined)	–	50 µM (active)
CCNc1nc(NC(C)(C)C)nc(OC)n1	–	26.2 µM (active)
C1CCSC1	inactive	–
O=C1CCCCC1C1CCCCC1 (centres undefined)	inactive	–
c1ccc2c(c1)[nH]c1ccccc12	–	36.4 µM (active)
C=CC(C)(O)CC/C=C(\C)CC (centres undefined)	–	50 µM (active)
C=CCNCC=C	–	50.5 µM (active)
CCCCCC(=O)OCC	inactive	–
CCCCCCCCCCCCCCCCCCOS(=O)(=O)O	–	75.4 µM (active)
OCCCc1ccccc1	inactive	–
CC(=O)CCC=C(C)C	inactive	–
C=CC(=O)OCC(C)OCC(C)OCC(C)OC(=O)C=C (centres undefined)	–	21.3 µM (active)
CC(C)COC(=O)CC(C(=O)OCC(C)C)S(=O)(=O)O (centres undefined)	inactive	–
O=C(OCCc1ccccc1)c1ccccc1	–	85.9 µM (active)
CCC(C)c1ccccc1 (centres undefined)	inactive	–
Clc1cccnc1	inactive	–

Source: PubChem BioAssay (EPA / NIEHS)
